The values below come from PubChem BioAssay (NCI).

Each structure is given as a SMILES string. This is part of a sample that, as a whole, favours compounds with a hit. Of some 83,000 tested, about 20% had one in any assay.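 Percent growth is the endpoint: 0 to 100 indicates growth inhibition (40 means 60% inhibition), 0 means no net growth, and negative values indicate cell death.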 Active and inactive are the calls of the source.

For this test, the system named is HS 578T breast. Nature of the test: NCI-60 one-dose screen, 48 h (100 = growth as untreated, 0 = no growth, -100 = all killed). The note with it: 10 µM unless noted. As to the method: Growth inhibition of the HS 578T human tumor cell line is measured as a screen for anti-cancer activity. Cells are grown in 96 well plates and exposed to the test compound for 48 hours. Compounds are tested at a single concentration, which is 10^-5 M for most compounds. The reported endpoint is percent growth (GI% or GIPRCNT), where numbers from 0 - 100% represent growth inhibition, and numbers from -100% - 0 represent cell death. For example, a value of 40 represents 60% growth inhibition. A value of 0 means no net growth occurred over the course of the experiment. A value of -40 indicates 40% of cells at the beginning of the experiment died by the end of the experiment. A value of -100 means all cells are dead at the end of the experiment.
NCI-60 Human Tumor Cell Lines Screen was performed using the standard one-dose NCI protocol, which is described in more detail at https://dtp.cancer.gov/discovery_development/nci-60/default.htm.
Compounds with GIPRCNT values below 10 were considered active. Activity score was based on GIPRCNT using the following formula: […]
Score is 0 for GIPRCNT values of 100 or above, 50 for GIPRCNT values of 0, and 100 for GIPRCNT values of -100.
Consider `Cc1ccccc1O`, for which the growth was 132% (inactive). With `CC(/C=N/N=C(N)N)=N\N=C(N)N`, the growth is 69.3% (inactive).

With `Oc1ccccc1OB(Oc1ccccc1O)N(CCCl)CCCl`, the growth was 106% (inactive). Consider `CC1(C)N=C(N)N=C(N)N1c1ccc(CCCCc2ccc(Cl)cc2S(=O)(=O)F)c(Cl)c1`, for which the growth is 65.5% (inactive). In the case of `CC(C)(C)[Si](C)(C)OC1[C@@H](O[Si](C)(C)C(C)(C)C)[C@@H](CNC(=O)NC(=O)CF)O[C@H]1n1cnc2c(NC(=O)Nc3ccccc3)ncnc21` (stereo not given in full), the growth is 29.5% (inactive). Consider `COc1ccc(NP2(=O)OCC(C)(N)CO2)cc1` (stereo not given), for which the growth was 109% (inactive). With `CCC(C)/C=C(C)/C=C/C(=O)c1c(O)c(-c2ccc(O)cc2)c[nH]c1=O` (stereo not given), the growth is 52.7% (inactive). Then `CC(N)Cc1ccc(O)cc1` (stereo not given), with 103% (inactive); and `O=C(c1cccs1)C1NO[N+]([O-])=C1c1cccs1` (stereo not given), with 83% (inactive); and `CCOP(=O)(OCC)Oc1ccc(Sc2ccc(OP(=O)(OCC)OCC)cc2)cc1`, with 109% (inactive). Take `c1ccc(CCN2CCCCC2Cc2ccccc2)cc1` (stereo not given): the growth was 116% (inactive). Take `NC(=O)C(Cl)Cl`: the growth is 117% (inactive).

With `CC(=O)OC1CCC2(C)C(=CCC3C4CC(CN5CC5)C(=O)C4(C)CCC32)C1` (stereo not given), the growth was 87.5% (inactive).

Turning to `Cc1ccc(C(=O)C2CN(C)CCC2(O)c2ccc(C)cc2)cc1` (stereo not given), the growth was 97% (inactive). Then `CC(=O)[O][Hg][CH2]C1(C)COC(C)([CH2][Hg][O]C(C)=O)CO1` (stereo not given), with 84.3% (inactive). Take `CCOC(=O)C1(c2ccccc2)CCN(CC(=O)c2ccc(NC(C)=O)cc2)CC1`: the growth is 113% (inactive). Under `[N-]=[N+]=NC(C(=O)O)c1ccccc1` (stereo not given) stands 113% (inactive); under `COc1cccc2c1C(=O)c1c(O)c3c(c(O)c1C2=O)CC(O)(/C(C)=N/NC(=O)CCC(=O)N/N=C(\C)C1(O)Cc2c(O)c4c(c(O)c2C(OC2CC(N)C(O)C(C)O2)C1)C(=O)c1c(OC)cccc1C4=O)CC3OC1CC(N)C(O)C(C)O1` (stereo not given), -11.5% [5 µM] (active); under `O=C(CI)Nc1ccc(Br)cc1`, 132% (inactive).

`CC(=O)C1CCC2C3CC=C4CC(OC(=O)Cc5ccc(N(CCCl)CCCl)cc5)CCC4(C)C3CCC12C` (stereo not given): the growth was 126% (inactive). For the compound `CNc1ccc(C(=O)CC(O)CCC(C)C2OC(=O)CC(O)CC(=O)CC(O)CC(O)CC(O)CC(O)CC3(O)CC(O)C(C(=O)OC)C(CC(O[C@@H]4O[C@H](C)[C@@H](O)[C@H](N)[C@@H]4O)/C=C/C=C/C=C/C=C/C=C/C=C/C=C/C2C)O3)cc1` (stereo not given in full), the growth is 6.91% (active).

Regarding `N#CC1c2ccccc2C=CN1C(=O)c1ccc(N(CCCl)CCCl)cc1` (stereo not given), the growth was 99.5% (inactive).

As to `CCCC(C)(C)c1ccc2c(c1)OC(C)(C)[C@@H]1CC=C(C)C[C@@H]21`, the growth is 100% (inactive). Under `C[C@@H]1O[C@@H](O[C@H]2CC[C@@]3(C)[C@H](CCC4[C@@H]3C(O)C[C@]3(C)[C@@H](c5ccc(=O)oc5)CC[C@]43O)C2)[C@H](O)[C@H](O)[C@H]1O` (stereo not given in full) stands -9.52% (active); under `Oc1ccc(O)c2c1C1(Cl)C(Cl)=C(Cl)C2(Cl)C1(Cl)Cl`, 55.6% (inactive). For the compound `CCN(CC)c1ccc(C=C2C(=O)NC(=S)NC2=O)cc1`, the growth is 88.6% (inactive).

Consider `Nc1cccc(CC(=O)Nc2ccc(S(=O)(=O)F)cc2)c1`, for which the growth is 99.1% (inactive). Take `O=S(=O)(Cl)c1ccccc1` (tested in a mixture with another compound): the growth is 102% (inactive). In the case of `O=S(=O)(O)c1ccc(-c2ccc([As](=O)(O)O)cc2)cc1`, the growth was 110% (inactive).

With `Cn1cnnc1[S-].[Au+].c1ccc([PH+](c2ccccc2)c2ccccc2)cc1`, the growth was 49.2% (inactive).

In the case of `C[As](=O)(O)c1ccc(C(=O)O)cc1`, the growth was 113% (inactive). With `CCCCCN(CCCCC)CC(O)c1ccc(C)c(Cl)c1` (stereo not given), the growth was 102% (inactive).

Turning to `COC[CH2][Hg][C]#[C][Hg][CH2]COC`, the growth is 85.3% (inactive). Under `CC(=O)O[C@H]1C[C@H](O[C@H]2[C@@H](O)C[C@H](O[C@H]3[C@@H](O)C[C@H](O[C@H]4CC[C@@]5(C)C(CCC6C5C[C@@H](O)[C@]5(C)[C@@H](C7=CC(=O)OC7)CC[C@]65O)C4)O[C@@H]3C)O[C@@H]2C)O[C@H](C)[C@H]1O[C@@H]1O[C@H](CO)[C@@H](O)[C@H](O)[C@H]1O` (stereo not given in full) stands 2.41% (active); under `CC(=O)Nc1ccc(Cc2ccc(NC(C)=O)cc2)cc1`, 121% (inactive); under `O=S(=O)(c1ccc(Cl)cc1)C(Cl)(Cl)Cl`, 55.8% (inactive).

Regarding `S=P(Nc1ccccc1)(Nc1ccccc1)c1ccccc1`, the growth was 107% (inactive). Under `CCOC(=O)/C=C(\C)Nc1ccc(N/C(C)=C/C(=O)OCC)c2c1Oc1ccccc1O2` stands 87.3% (inactive); under `CC[C@H](C)[C@H](NC(=O)Nc1ccccc1)C(=O)N(C)[C@H](C[C@@H](OC(C)=O)c1nc(C(=O)N[C@@H](Cc2ccccc2)C[C@H](C)C(=O)OC)cs1)C(C)C`, 5.14% (active); under `OC1(c2ccccc2F)c2ccccc2C2=NCCN21` (stereo not given), 110% (inactive).
